GC-B act: human GC-B receptor activators, primary screen, HEK293 GC-B cells, cGMP TR-FRET, EC30 CNP. Atrial natriuretic peptide receptor 2 (Homo sapiens), P20594. 0% at EC30 CNP, 100% saturating CNP. activation, % at 10 µM. hit rate 0.11% among 370,000. AID 1920062, 2024;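 active = activation at 10 µM reaching about 35% in either raw or pattern-adjusted values, limit read from the data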
HSF1 inh: HSF1 inhibitors in luciferase reporter cells, primary screen, cell-based, NIH3T3, luminescence | NIH3T3-HGL HSE-luciferase, MG132-induced, luminescence 8 h; active compounds read low | activity change, negative = inhibition, % at 7.5 µM (by protocol) | hit rate 0.77% among 300,000;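 active = more than half of replicate wells show activity change below -50%, luminescence cut by over half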;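 also: luciferase reports HSF-1 transcriptional activity via heat shock element; 0% = median of DMSO wells and -100% = zero luminescence signal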
HSF1 activator: HSF-1 activators, primary screen, NIH3T3-HGL cells, MG132 stress, luminescence, single point; NIH3T3-HGL HSF-1 luciferase reporter, 8 h; 100% = twice DMSO control signal; hit rate 1.7% among 300,000; activation, % at 9 µM; AID 504408, 2011;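 active = mean replicate activation of at least 50% with a set share of replicates each reaching 50%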;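 also: 0% = median of the neutral control wells and 100% = twice that signal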
Dyrk1A ADPGlo: rat Dyrk1A kinase inhibitors, primary screen, biochemical, single point, plate reader; Dual specificity tyrosine-phosphorylation-regulated kinase 1A (Rattus norvegicus), Q63470; ADP-Glo luminescence, NFATc1 peptide; inhibition, % at 12.5 µM; hit rate 0.43% among 310,000; AID 504441, 2011; in the data active = inhibition above about 50%;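 also: plate controls were vehicle with enzyme for no effect and no enzyme for full effect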
aDG glyco act: activators of alpha-DG glycosylation, primary screen, uHTS, Pro5-aDG cells, AlphaScreen; alpha-DG glycosylation AlphaScreen (IIH6); 0% Pro5, 100% B10-LARGE cell signal; activation, % at 10 µM; hit rate 0.22% among 360,000;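 active = activation of at least 8% versus controls, or a plate z-score of at least 8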;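 also: Pro5 are CHO cells carrying HIG-tagged alpha-DG that lacks glycosylation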
GC-A act: GC-A stimulated cGMP production enhancers – HEK293 GC-A cells, cGMP TR-FRET, EC30 ANP, primary screen; Atrial natriuretic peptide receptor 1 (Homo sapiens), P16066; 0% at EC30 ANP, 100% saturating ANP; activation, % at 10 µM; hit rate 0.14% among 370,000; in the data active = activation above about 40%
* hit, by the source's call; x = no result given. A selection: hits, their analogues and other compounds. The true share with any hit is near 2.5%.

SMILES	GC-B act	HSF1 inh	HSF1 activator	Dyrk1A ADPGlo	aDG glyco act	GC-A act
C=CCSc1nc(-c2ccc(OC)cc2)c(C#N)c(=O)n1CC=C	6	20	65*	x	0	3
COc1ccc(-c2nc3n(c(=O)c2C#N)CCS3)cc1	0	-7	9	x	1	0
CCC(=O)Nc1c(S(=O)(=O)c2ccc(C)cc2)c2nc3ccccc3nc2n1C(C)c1ccccc1 (stereo unspecified)	2	0	12	-7	0	-4
Cc1ccc(NC(=O)c2cc(=O)[nH]c3ccccc23)cc1	1	-5	4	14	0	-2
COc1cc(/C=N/NC(=O)CC2(C)OCCCO2)ccc1OCc1ccccc1	9	11	26	5	0	6
Cc1oc(-c2cc3c(cc2Cl)OCO3)nc1CN1CCCC1c1ccc(F)cc1 (stereo unspecified)	-3	-52*	-60	0	0	-5
CN(CCc1ccccn1)C(=O)[C@@H](Cc1ccccc1)NC(=O)[C@H]1O[C@@H](n2ccc(=O)[nH]c2=O)[C@H](O)[C@@H]1O	4	x	x	x	x	-1
CCOC(=O)c1cc2occc2n1CC(=O)N1CCCc2ccccc21	-8	-66*	-74	3	0	-15
C/C(N)=C(/C#N)C(=O)CSc1nc2cc(Cl)ccc2s1	-7	37	76*	-3	0	3
CC(/C=C/c1cccs1)=C\C(=O)O	0	38	92*	-7	0	1
N#Cc1nc(-c2cccc3ccccc23)oc1NCCN1CCCCC1	-7	55	70*	7	6	18
CC(C)Cc1ccc(/C=C/C(=O)N2CCCCC2)cc1	-2	30	58*	x	0	5
O=C(O)C1CC=CCC1C(=O)Nc1ccc(F)c(F)c1 (stereo unspecified)	2	-2	6	4	0	0
COc1ccc(S(=O)(=O)Nc2cccnc2)c(C)c1C	1	0	2	-2	0	1
CC(=O)CCSc1ncnc2sc(-c3ccccc3)cc12	-7	3	16	-5	1	-2
COc1ccc2[nH]c(=O)c(CN(C3CCCCC3)C(c3nnnn3Cc3ccco3)C(C)C)cc2c1 (stereo unspecified)	x	96	119*	6	0	x
S=C(c1ccc(-c2ccc(Cl)cc2Cl)o1)N1CCCCC1	10	30	36	-1	0	8
Cn1nnnc1Sc1ncnc2scc(-c3ccc(F)cc3)c12	9	41	62*	19	0	7
NC(N)=NS(=O)(=O)c1ccc(NC(=S)NC(=O)c2ccncc2)cc1	7	-4	15	-1	0	0
N/C(Cc1cccc2ccccc12)=N\OC(=O)c1ccccc1F	-5	-3	21	6	0	-2
Cc1ccc(NC(=O)C(=O)c2c[nH]c3ccccc23)cc1	-6	55	84*	0	0	9
CC1CSc2nc3sc4c(c3c(=O)n21)CCCC4 (stereo unspecified)	1	12	21	12	0	0
CS(=O)(=O)c1ccc2nc(NC(=O)CS(=O)(=O)Cc3ccccc3)sc2c1	-1	-1	5	12	0	-3
Cc1ccc(Cc2c(-c3ccco3)nc3ccc(C)cn23)cc1	13	x	x	x	0	10
O=C(COc1ccc(Br)cc1Cl)NC(=O)NCc1ccccc1	2	27	67*	-2	0	5
SMILES	GC-B act	HSF1 inh	HSF1 activator	Dyrk1A ADPGlo	aDG glyco act	GC-A act
CCC(c1c[nH]c2ccccc12)c1cn(C)c2ccccc12 (stereo unspecified)	0	x	x	x	x	-5
Cc1ccc(C(=O)COC(=O)c2ccc(O)cc2)cc1	-3	58	122*	-1	0	5
O=C1Cc2c([nH]c3ccc([N+](=O)[O-])cc23)-c2ccccc2N1	-1	x	x	x	1	2
Cn1c(=O)[nH]c(=O)c2c1nc(NC1CCCCC1)n2Cc1ccccc1	39*	1	1	2	0	52*
CS(=O)(=O)c1nc(-c2cccs2)cc(C(F)(F)F)n1	x	-90*	-90	x	x	x
c1ccc(OCCOc2cccc3cccnc23)cc1	5	10	11	-6	0	4
Cc1cccc(NC(=O)CSc2cc(C)c(C#N)c3nc4ccccc4n23)c1	0	268	417*	17	0	13
N#Cc1c(Cl)nc(N/N=C/c2ccccc2)c(Cl)c1Cl	24	37	63*	2	0	18
CCCN(C(=O)CSc1nnc2ccccn12)C1CCS(=O)(=O)C1 (stereo unspecified)	2	x	x	x	0	-2
Cc1ccc(/C=C/C(=O)N2CCCC(C)C2)cc1 (stereo unspecified)	-7	24	65*	-2	0	3
COc1ccc(N2CC(C(=O)Nc3nnc(C4CCCCC4)s3)CC2=O)cc1 (stereo unspecified)	0	-62*	-70	2	0	-2
O=C(CSc1ccccc1)Nc1cccc(NC(=O)c2ccco2)c1	4	-68*	-75	9	0	2
O=C(CCCSc1nc2ccccc2[nH]1)NCc1ccco1	1	13	68*	-3	0	-1
CCOC(=O)C1=C(C)NC(=S)NC1c1ccsc1 (stereo unspecified)	2	-67*	-74	-4	0	0
N#C/C(=C\c1ccc(Sc2nc3ccccc3[nH]2)o1)c1ccccc1	-10	43	71*	7	2	-13
CCn1c(=O)cc(SCC(=O)Nc2ccc(Cl)cc2)c2ccccc21	-4	32	97*	10	0	-1
COc1ccnc(-n2cccc2/C=N/O)c1C#N	5	3	-1	-3	0	4
CCn1c(C)nc2cc(C(=O)NNC(=S)NC(=O)c3ccccc3)ccc21	5	-53*	-60	-1	0	7
Nc1ccc(S(=O)(=O)O)cn1	1	-4	7	11	0	4
CC1=Nc2ccc(C)c3nc(C)cc(c23)N1c1ccc(C)cc1	-7	-53*	-64	27	1	11
CC1(C)Cc2c(cnn2-c2cccc(F)c2)C(NC(=O)CCc2cnccn2)C1 (stereo unspecified)	1	4	-3	-1	0	-2
CCOc1ccc(N(C(C)C(=O)NC2CCCCCC2)S(C)(=O)=O)cc1 (stereo unspecified)	7	1	2	-4	0	2
